Records with an inconclusive call do not appear. Calls of active or inactive are those of the source.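 How the source made its calls, unless noted: active means viability at or below 10% of carrier control in both of two separate runs; inconclusive means viability at or below 10% in only one of the two runs; inactive means the rest.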
Assays:
[1] = reducers of endogenous Her2 protein level, primary screen, SKBR3 breast tumor cells, AlphaScreen, ATP viability (AID 461;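 active means Her2 level under about 52% in both replicate screens, with viability over 70% of control, limit read from the data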;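 on Her2 level: lower value means less Her2 protein in the cells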;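 on viability: percent of carrier control wells set as 100% viability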); conditions: 18-24 h, measured here: SKBR3 viability, ATP luminescence, at 10 µM
[2] = biological target: Receptor tyrosine-protein kinase erbB-2 (Homo sapiens) (UniProt P04626); assay: as above; conditions: 18-24 h, at 10 µM, stronger effect = lower value
[3] = SK-BR-3 cell growth inhibitors, pilot screen, 24 h, human (AID 572); conditions: SK-BR-3 viability, CellTiter-Glo luminescence, at 10 µM, stronger effect = lower value;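 further: compound exposure lasted between 18 and 24 h rather than exactly 24 h; 100% = carrier-treated control wells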
[4] = HUVEC growth inhibition – cell-based, human, primary screen (AID 575;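 active means viability at or below 30% in both replicate assays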;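 further: 100% = median of untreated cell wells with 0.1% DMSO on each plate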); conditions: HUVEC proliferation, CellTiter-Glo luminescence, 72 h; at 10 µM; stronger effect = lower value
[5] = growth inhibitors of H69AR lung tumor, primary screen, human, duplicate replicates (AID 580;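 active means viability at or under a set limit in both replicates, limit being median viability minus 3 SD, cut at about 48% in these data, passing the limit was not always enough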;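 further: 100% = mean luminescence of untreated wells and 0% = no signal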); conditions: H69AR lung tumor cells viability, ATP luminescence, 72 h; at 10 µM; stronger effect = lower value
[6] = reversal of MRP1-mediated doxorubicin resistance, pilot screen, H69AR cells, doxorubicin co-treatment (AID 601;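 active means viability loss from added drug above about 55%, and viability with drug at most 40%, in both replicates, limit read from the data, passing the limit was not always enough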); conditions: CellTiter-Glo, 72 h, at 10 µM; for differential viability (reversal): stronger effect = higher value
[7] = 384-well plate pilot, post-Golgi transport modulator project, inhibition of yeast transport mutant growth (AID 636; in the data active means inhibition above about 31%); conditions: absorbance 615 nm, about 18 h, stronger effect = higher value
[8] = growth suppression of yeast trafficking mutant, preliminary HTS, modulators of trafficking downstream of Golgi apparatus project, 1536-format plate, OD 615 nm (AID 637; in the data active means inhibition above about 30%); conditions: yeast transport mutant growth, absorbance 615 nm, 18 h; stronger effect = higher value
[9] = OD615 S. cerevisiae growth inhibition, permissive medium, pilot counter-assay, permissive growth control for S. cerevisiae lifespan shortening project (AID 705;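 active means growth inhibition above 25% in both replicates, a cutoff set 3 SD above the mean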); conditions: OD615, 24 h, at 10 µM, stronger effect = higher value
[10] = Restrictive medium S. cerevisiae growth inhibition, OD615, pilot screen of yeast lifespan reduction project, restrictive growth control (AID 706;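 active means growth inhibition above a set limit, 3 SD over mean compound inhibition, in both replicates, cut at about 43% in these data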;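 further: modified DeaD lifespan yeast strain shifted to restrictive glucose medium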); conditions: OD615, 48 h, at 10 µM, stronger effect = higher value
[11] = viability gain of MRP-1-high H69AR cells under doxorubicin, pilot screen, MRP-1 activator project, CellTiter-Glo, duplicate (AID 807;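 active means viability increase at or above a cutoff of the median across tested compounds plus 3 SD, cut at about 8.5% in these data, passing the limit was not always enough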;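 further: compound pretreatment 18-22 h then 72 h combined with doxorubicin; 0% = doxorubicin alone and 100% = vehicle without doxorubicin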); conditions: H69AR viability with doxorubicin, CellTiter-Glo luminescence; at 10 µM; stronger effect = higher value
[12] = growth suppression of beta-catenin knockout HCT116, pilot screen, human colon tumor cells (AID 823;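 active means cell viability at or below a set limit in both duplicate runs, the limit being the all-compound median minus 4 SD, cut at about 23% in these data, passing the limit was not always enough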;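 further: 0% = wells killed by 20 µM Hyamine and 100% = untreated DMSO cell wells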); conditions: CellTiter-Glo, 60 h, at 10 µM, stronger effect = lower value
[13] = growth suppression of PTEN-deleted HCT116, pilot screen, cell-based, HCT116 clonal line, CellTiter-Glo (AID 824;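 active means viability at or below 27.92% in each of two runs, the all-compound median minus 4 SD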;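 further: 0% = 20 µM Hyamine control and 100% = vehicle cell control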); conditions: 60 h, at 10 µM, stronger effect = lower value
[14] = inhibitors of the yeast RAM network, pilot screen, dse1pr::URA3 reporter, 5-FOA selection (AID 869;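 active means inhibition over a set limit, the all-compound mean plus 3 SD, in both replicate runs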;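 further: 0% = DMSO wells with no growth and 100% = 10 µM 1-NA-PP1 with full growth; RAM network block rescues cells from 5-FOA so hits raise OD615 growth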); conditions: S. cerevisiae dse1pr::URA3 5-FOA growth, OD615, 2 d; at 10 µM; stronger effect = higher value; strain carries analog-sensitive mutant Cbk1 kinase
[15] = RAM signaling pathway blockade in yeast – S. cerevisiae, Pdr1DBD-CYC8 efflux-inhibited sensitized strain, primary screen (AID 1298;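 active means RAM network inhibition above 8.4% in each of two replicates, 3 SD over the compound average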;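 further: 0% = DMSO untreated cells without growth and 100% = 10 µM 1-NA-PP1 full growth; higher means more yeast growth rescued from 5-FOA killing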); conditions: S. cerevisiae cbk1-as DSE1-URA3 strain, 5-FOA growth OD615, 2 d; at 50 µM; stronger effect = higher value
[16] = H69AR cells + 2 uM doxorubicin, measured here: viability with 2 uM doxorubicin, stronger effect = lower value
[17] = H69AR cells, compound alone cytotoxicity

Chain of Receptor tyrosine-protein kinase erbB-2 (Homo sapiens) (P04626 whole entry, looked up): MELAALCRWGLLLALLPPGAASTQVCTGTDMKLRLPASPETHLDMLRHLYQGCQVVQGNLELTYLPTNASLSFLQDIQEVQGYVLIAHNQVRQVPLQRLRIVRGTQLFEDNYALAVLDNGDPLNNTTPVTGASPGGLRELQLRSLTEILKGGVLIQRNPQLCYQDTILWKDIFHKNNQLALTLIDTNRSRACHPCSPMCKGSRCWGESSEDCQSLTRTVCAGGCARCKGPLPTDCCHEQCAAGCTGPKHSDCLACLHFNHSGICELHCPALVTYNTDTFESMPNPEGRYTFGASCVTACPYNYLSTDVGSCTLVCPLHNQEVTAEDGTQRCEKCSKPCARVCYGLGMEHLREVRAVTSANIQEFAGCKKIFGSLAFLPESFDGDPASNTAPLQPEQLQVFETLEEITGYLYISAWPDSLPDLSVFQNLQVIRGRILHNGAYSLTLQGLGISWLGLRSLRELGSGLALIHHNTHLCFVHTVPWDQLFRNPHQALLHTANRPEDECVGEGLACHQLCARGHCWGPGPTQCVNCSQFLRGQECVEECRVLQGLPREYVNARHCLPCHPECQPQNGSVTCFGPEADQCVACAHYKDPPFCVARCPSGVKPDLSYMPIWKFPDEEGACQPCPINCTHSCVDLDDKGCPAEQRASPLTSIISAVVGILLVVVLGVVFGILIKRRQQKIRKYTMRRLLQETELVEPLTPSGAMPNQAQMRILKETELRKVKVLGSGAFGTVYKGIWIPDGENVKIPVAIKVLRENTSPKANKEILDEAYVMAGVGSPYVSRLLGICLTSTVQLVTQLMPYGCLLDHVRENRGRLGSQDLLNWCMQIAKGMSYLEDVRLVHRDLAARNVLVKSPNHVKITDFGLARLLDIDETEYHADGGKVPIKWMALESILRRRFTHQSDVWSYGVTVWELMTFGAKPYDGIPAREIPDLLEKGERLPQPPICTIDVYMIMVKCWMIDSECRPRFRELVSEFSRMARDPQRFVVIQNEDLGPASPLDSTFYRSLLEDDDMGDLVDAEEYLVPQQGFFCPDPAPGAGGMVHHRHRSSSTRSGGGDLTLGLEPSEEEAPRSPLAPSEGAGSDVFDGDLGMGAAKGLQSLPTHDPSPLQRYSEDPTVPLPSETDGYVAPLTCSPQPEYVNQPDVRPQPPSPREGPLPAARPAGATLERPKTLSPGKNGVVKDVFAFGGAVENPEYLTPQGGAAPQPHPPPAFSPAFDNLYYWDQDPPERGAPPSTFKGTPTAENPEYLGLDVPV

| Compound | viability [1] | Her2 level [2] | viability [3] | viability [4] | viability [5] | differential viability (reversal) ([6]; H69AR cells + 2 uM doxorubicin) | viability [6, 16] | viability [6, 17] | inhibition [7] | inhibition [8] | growth inhibition [9] | growth inhibition [10] | viability increase [11] | viability [12] | viability [13] | inhibition [14] | RAM network inhibition [15] |
| --- | --- | --- | --- | --- | --- | --- | --- | --- | --- | --- | --- | --- | --- | --- | --- | --- | --- |
| CCOC(=O)c1[nH]c(C)c(C(=O)NC)c1C | 92% | 112% (inactive) | 92% (inactive) | 89.7% (inactive) | 98.8% (inactive) | 13.8% (inactive) | 85% | 98.8% | -0.26% (inactive) | -1.17% (inactive) | -4.37% (inactive) | -10.2% (inactive) | -0.95% (inactive) | 109% (inactive) | 90.8% (inactive) | 1.32% (inactive) | -1.66% (inactive) |
| Cc1nc2c(-c3ccccc3)c(C)nn2c(C)c1CCC(=O)NCc1ccco1 | 101% | 100% (inactive) | 101% (inactive) | 88.2% (inactive) | 90.8% (inactive) | 14.2% (inactive) | 76.6% | 90.8% | -0.9% (inactive) | -2.5% (inactive) | -4.98% (inactive) | 5.46% (inactive) | -3.51% (inactive) | 98.9% (inactive) | 101% (inactive) | 1.4% (inactive) | 5.36% (inactive) |
| CCN(CC)CCn1c(=N)n(CCO)c2ccccc21 | 94.5% | 94% (inactive) | 94.5% (inactive) | 107% (inactive) | 101% (inactive) | 8.55% (inactive) | 92.9% | 101% | -5.32% (inactive) | 2.33% (inactive) | 0.615% (inactive) | 1.18% (inactive) | -0.4% (inactive) | 101% (inactive) | 97.5% (inactive) | 0.605% (inactive) | 4.92% (inactive) |
| COc1ccccc1C(=O)OCn1nnc2ccccc2c1=O | 96.5% | 98% (inactive) | 96.5% (inactive) | 78.8% (inactive) | 99.5% (inactive) | -15.4% (inactive) | 115% | 99.5% | -4.27% (inactive) | 1.17% (inactive) | -11.2% (inactive) | -10.4% (inactive) | -0.53% (inactive) | 95% (inactive) | 91.2% (inactive) | 0.655% (inactive) | 0.92% (inactive) |
| O=C(Nc1cccc2ccccc12)c1ccc(Br)o1 | 120% | 88.5% (inactive) | 120% (inactive) | 87.1% (inactive) | 84% (inactive) | -1.12% (inactive) | 85.1% | 84% | -3.25% (inactive) | -0.17% (inactive) | -10% (inactive) | 1.96% (inactive) | -1.67% (inactive) | 94.3% (inactive) | 90.8% (inactive) | 0.995% (inactive) | 3.58% (inactive) |
| CC1Cn2c(nnc2-c2ccc(F)cc2)S1 (stereo not given) | 112% | 105% (inactive) | 112% (inactive) | 107% (inactive) | 93.7% (inactive) | -1.42% (inactive) | 95.2% | 93.7% | -2.4% (inactive) | -4% (inactive) | -9.71% (inactive) | -14.2% (inactive) | -0.42% (inactive) | 112% (inactive) | 101% (inactive) | 1.92% (inactive) | 3.35% (inactive) |
| O=c1c2ccccc2nc2n1CCN2 | 84% | 95.5% (inactive) | 84% (inactive) | 91.9% (inactive) | 109% (inactive) | 26.2% (inactive) | 83.3% | 109% | -0.93% (inactive) | 5.16% (inactive) | -3.22% (inactive) | -1.61% (inactive) | 0.22% (inactive) | 101% (inactive) | 104% (inactive) | 1.84% (inactive) | -0.47% (inactive) |
| COc1ccc(N2CCN(Cc3nc4c(c(=O)n(C)c(=O)n4C)n3Cc3ccccc3C)CC2)cc1 | 92.5% | 81% (inactive) | 92.5% (inactive) | 94.5% (inactive) | 80% (inactive) | 25.1% (inactive) | 54.9% | 80% | -2.4% (inactive) | -2% (inactive) | -12.5% (inactive) | -24.9% (inactive) | -4.52% (inactive) | 90.7% (inactive) | 77.6% (inactive) | 1.29% (inactive) | -0.26% (inactive) |
| COC(=O)c1cc(OC)c(OC)cc1NC(=O)c1ccc(Br)o1 | 85.5% | 84% (inactive) | 85.5% (inactive) | 101% (inactive) | 87.6% (inactive) | -5.39% (inactive) | 93% | 87.6% | 0.13% (inactive) | 3% (inactive) | -14.5% (inactive) | -3.21% (inactive) | -0.2% (inactive) | 96% (inactive) | 86.1% (inactive) | 3.2% (inactive) | 4.75% (inactive) |
| CCOC(=O)c1oc2c(CN3CCN(C)CC3)c(O)ccc2c(=O)c1-c1ccccc1OC | 94% | 110% (inactive) | 94% (inactive) | 99.5% (inactive) | 93.1% (inactive) | -0.225% (inactive) | 93.3% | 93.1% | 0% (inactive) | 0.5% (inactive) | -13% (inactive) | -15.5% (inactive) | -1.3% (inactive) | 103% (inactive) | 94% (inactive) | 3.98% (inactive) | 1.2% (inactive) |
| O=C(O)C1CCCN(S(=O)(=O)c2ccc(Cl)s2)C1 (stereo not given) | 91% | 124% (inactive) | 91% (inactive) | 102% (inactive) | 93.1% (inactive) | 4.47% (inactive) | 88.6% | 93.1% | -4.8% (inactive) | 0.5% (inactive) | -4.79% (inactive) | 7.83% (inactive) | 0.34% (inactive) | 100% (inactive) | 102% (inactive) | 2.21% (inactive) | 0.99% (inactive) |
| CCn1cc(C(=O)NCCC2=CCCCC2)c(=O)c2cc(S(=O)(=O)N(C)C)ccc21 | 82.5% | 98.5% (inactive) | 82.5% (inactive) | 70.4% (inactive) | 71.7% (inactive) | 9.64% (inactive) | 62.1% | 71.7% | -4.67% (inactive) | -3.61% (inactive) | -14.2% (inactive) | -29.6% (inactive) | -4.4% (inactive) | 86.4% (inactive) | 72.6% (inactive) | 1.37% (inactive) | 1.83% (inactive) |
| CCCOC(=O)c1[nH]c2c(c1C)C(=O)CC(c1cc(OC)c(OC)c(OC)c1)C2 (stereo not given) | 89% | 79% (inactive) | 89% (inactive) | 88.7% (inactive) | 74.2% (inactive) | 9.54% (inactive) | 64.6% | 74.2% | -0.26% (inactive) | -4% (inactive) | -16.2% (inactive) | -14.6% (inactive) | 1.98% (inactive) | 48.1% (inactive) | 61.2% (inactive) | 2.23% (inactive) | 5.86% (inactive) |
| Cc1nc2ccc(S(=O)(=O)NC(C(=O)NCc3cccs3)C(C)C)cc2s1 (stereo not given) | 88.5% | 116% (inactive) | 88.5% (inactive) | 97.9% (inactive) | 111% (inactive) | 18.2% (inactive) | 92.6% | 111% | -5% (inactive) | -2.67% (inactive) | -3.81% (inactive) | -9.54% (inactive) | -0.45% (inactive) | 102% (inactive) | 99.6% (inactive) | 2.96% (inactive) | 5.02% (inactive) |
| CCOc1ccc(-c2cc(CCCC(=O)N3CCN(c4ccc(OC)cc4)CC3)no2)cc1 | 85% | 104% (inactive) | 85% (inactive) | 77.8% (inactive) | 67.7% (inactive) | -2.52% (inactive) | 70.2% | 67.7% | 4.1% (inactive) | -2.67% (inactive) | 2.23% (inactive) | 1.43% (inactive) | -3.39% (inactive) | 81.7% (inactive) | 82.5% (inactive) | 2.54% (inactive) | 8.59% (inactive) |
| CN1CCN(Cc2nc3c(c(=O)[nH]c(=O)n3C)n2CCc2ccccc2)CC1 | 82% | 96% (inactive) | 82% (inactive) | 91.2% (inactive) | 93% (inactive) | -4.29% (inactive) | 97.2% | 93% | -6% (inactive) | -5% (inactive) | -4.41% (inactive) | 1.98% (inactive) | -4.22% (inactive) | 92% (inactive) | 93.5% (inactive) | 0.565% (inactive) | 1.56% (inactive) |
| CCN1CCCC1CNC(=O)c1cc2c(=O)n(C)c3ccccc3c2n1C (stereo not given) | 87% | 86.5% (inactive) | 87% (inactive) | 74.7% (inactive) | 87.8% (inactive) | 7.05% (inactive) | 80.8% | 87.8% | -0.4% (inactive) | 15.9% (inactive) | -1.93% (inactive) | -3.33% (inactive) | -5.23% (inactive) | 67.5% (inactive) | 66.2% (inactive) | 1.1% (inactive) | 2% (inactive) |
| COc1ccc(C(=O)Oc2c(CN3CCOCC3)cc(Cl)c3cccnc23)cc1OC | 93% | 95.5% (inactive) | 93% (inactive) | 71.8% (inactive) | 1.58% (active) | -0.17% (inactive) | 1.75% | 1.58% | -5.87% (inactive) | -6.23% (inactive) | -12.6% (inactive) | -19.1% (inactive) | -8.29% (inactive) | 9.93% (active) | 5.98% (active) | 1.39% (inactive) | 0.26% (inactive) |
| CCOc1ccc(Cn2nnc(C(=O)NCc3ccc(OC)cc3)c2N)cc1 | 95% | 102% (inactive) | 95% (inactive) | 74.3% (inactive) | 89.5% (inactive) | -2.11% (inactive) | 91.6% | 89.5% | -4.67% (inactive) | -4.33% (inactive) | -3.91% (inactive) | -6.16% (inactive) | -0.43% (inactive) | 95.8% (inactive) | 94.8% (inactive) | 2.19% (inactive) | 4.7% (inactive) |
| COc1cc(/C=N/n2cnnc2)ccc1OCC(=O)N1CCOCC1 | 84% | 93.5% (inactive) | 84% (inactive) | 99.5% (inactive) | 93% (inactive) | -6.64% (inactive) | 99.6% | 93% | -0.9% (inactive) | -1.17% (inactive) | -6.31% (inactive) | -6.25% (inactive) | -2.75% (inactive) | 104% (inactive) | 98.9% (inactive) | 2.55% (inactive) | 6.03% (inactive) |
